# Laboratory results published in article PMC8384837, “Expanding the binding specificity for RNA recognition by a PUF domain”.
# How the values were obtained:
# Test in all cases: yeast three-hybrid, YBZ-1, SC-Leu-His + 0.5 mM 3-AT, 4 days
# Settings in all cases: tags: N-Gal4 AD-HA kept; label: inside an RPR1-promoter hybrid RNA with tandem MS2 sites; ssRNA
# [1] = target: PUM1 PUF domain R7-TSV (Homo sapiens, UniProt Q14671 828-1176, S1079T;N1080S;E1083V)
# In short: (§1)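 Pumilio-1 PUF domain libraries, randomized at the three base-contacting residues of each repeat, were co-expressed with matching RNA elements from a centromeric plasmid in strain YBZ-1, which carries a LexA–MS2 coat fusion and a HIS3 reporter. Transformants grew for four days on SC-Leu (input) or on SC-Leu-His + 0.5 mM 3-AT (selection), and the repeat regions were PCR-amplified and Illumina-sequenced. The interaction score is the log change in variant frequency from input to selection. That logarithm is base 2, with a pseudocount of 1 where a variant was absent.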
# [2] = target: PUM1 PUF domain R5-TTR (Homo sapiens, UniProt Q14671 828-1176, C1007T;R1008T;Q1011R)
# In short: as §1
# [3] = target: PUM1 PUF domain R8-PWA (Homo sapiens, UniProt Q14671 828-1176, N1122P;Y1123W;Q1126A)
# In short: as §1
# [4] = target: T1, PUM1 PUF domain R6-LFS (Homo sapiens, UniProt Q14671 828-1176, N1043L;Y1044F;Q1047S)
# T1 sequence: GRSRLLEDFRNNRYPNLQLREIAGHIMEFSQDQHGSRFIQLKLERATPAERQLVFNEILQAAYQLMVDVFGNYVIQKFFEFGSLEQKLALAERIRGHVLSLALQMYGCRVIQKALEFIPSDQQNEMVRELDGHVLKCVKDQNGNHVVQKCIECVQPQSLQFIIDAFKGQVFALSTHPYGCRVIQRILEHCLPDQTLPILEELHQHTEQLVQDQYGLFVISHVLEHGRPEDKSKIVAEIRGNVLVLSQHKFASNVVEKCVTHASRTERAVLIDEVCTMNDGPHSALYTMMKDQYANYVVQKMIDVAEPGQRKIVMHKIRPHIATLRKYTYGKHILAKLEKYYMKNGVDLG
# In short: as §1
# [5] = target: PUM1 PUF domain R4-PFA (Homo sapiens, UniProt Q14671 828-1176, N971P;H972F;Q975A)
# In short: as §1
# [6] = target: PUM1 PUF domain R3-ARH (Homo sapiens, UniProt Q14671 828-1176, C935A;Q939H)
# In short: as §1
# [7] = target: PUM1 PUF domain R5-RCM (Homo sapiens, UniProt Q14671 828-1176, C1007R;R1008C;Q1011M)
# In short: as §1
# [8] = target: PUM1 PUF domain R7-HFP (Homo sapiens, UniProt Q14671 828-1176, S1079H;N1080F;E1083P)
# In short: as §1
# [9] = target: PUM1 PUF domain R4-GQG (Homo sapiens, UniProt Q14671 828-1176, N971G;H972Q;Q975G)
# In short: as §1
# [10] = target: PUM1 PUF domain R3-FRV (Homo sapiens, UniProt Q14671 828-1176, C935F;Q939V)
# In short: as §1
sequence,measurement,setting,value
GGCUAGAACUAGUGGAUCCCCCGGCGCCCGGCGGCUCGAGCCCGGGUAAGUUUAAAUAGUCUGCAUGCCGCCGGGCGCCAUGCCUGCAGGUCGACUCUAGAAAACAUG,binding signal,[1],2.77 log2 enrichment (interaction score)
GGCUAGAACUAGUGGAUCCCCCGGCGCCCGGCGGCUCGAGCCCGGGUAAGUGUAAAUAGUCUGCAUGCCGCCGGGCGCCAUGCCUGCAGGUCGACUCUAGAAAACAUG,binding signal,[2],0.63 log2 enrichment (interaction score)
same,binding signal,[3],2.2 log2 enrichment (interaction score)
same,binding signal,[4],1.98 log2 enrichment (interaction score)
same,binding signal,[5],4.95 log2 enrichment (interaction score)
same,binding signal,[6],3.26 log2 enrichment (interaction score)
same,binding signal,[7],0.77 log2 enrichment (interaction score)
GGCUAGAACUAGUGGAUCCCCCGGCGCCCGGCGGCUCGAGCCCGGGUAAGUGUCAAUAGUCUGCAUGCCGCCGGGCGCCAUGCCUGCAGGUCGACUCUAGAAAACAUG,binding signal,[2],6.52 log2 enrichment (interaction score)
same,binding signal,[7],3.2 log2 enrichment (interaction score)
GGCUAGAACUAGUGGAUCCCCCGGCGCCCGGCGGCUCGAGCCCGGGUAAGUGUGAAUAGUCUGCAUGCCGCCGGGCGCCAUGCCUGCAGGUCGACUCUAGAAAACAUG,binding signal,[7],1.67 log2 enrichment (interaction score)
GGCUAGAACUAGUGGAUCCCCCGGCGCCCGGCGGCUCGAGCCCGGGUAAGUCUAAAUAGUCUGCAUGCCGCCGGGCGCCAUGCCUGCAGGUCGACUCUAGAAAACAUG,binding signal,[8],4.02 log2 enrichment (interaction score)
GGCUAGAACUAGUGGAUCCCCCGGCGCCCGGCGGCUCGAGCCCGGGUAAGUGUAUAUAGUCUGCAUGCCGCCGGGCGCCAUGCCUGCAGGUCGACUCUAGAAAACAUG,binding signal,[9],2.39 log2 enrichment (interaction score)
same,binding signal,[5],4.96 log2 enrichment (interaction score)
GGCUAGAACUAGUGGAUCCCCCGGCGCCCGGCGGCUCGAGCCCGGGUAAGUGUACAUAGUCUGCAUGCCGCCGGGCGCCAUGCCUGCAGGUCGACUCUAGAAAACAUG,binding signal,[5],3.34 log2 enrichment (interaction score)
GGCUAGAACUAGUGGAUCCCCCGGCGCCCGGCGGCUCGAGCCCGGGUAAGUGAAAAUAGUCUGCAUGCCGCCGGGCGCCAUGCCUGCAGGUCGACUCUAGAAAACAUG,binding signal,[4],5.7 log2 enrichment (interaction score)
GGCUAGAACUAGUGGAUCCCCCGGCGCCCGGCGGCUCGAGCCCGGGUAAGUGUAAGUAGUCUGCAUGCCGCCGGGCGCCAUGCCUGCAGGUCGACUCUAGAAAACAUG,binding signal,[10],4.5 log2 enrichment (interaction score)
GGCUAGAACUAGUGGAUCCCCCGGCGCCCGGCGGCUCGAGCCCGGGUAAGCGUAAAUAGUCUGCAUGCCGCCGGGCGCCAUGCCUGCAGGUCGACUCUAGAAAACAUG,binding signal,[3],2.7 log2 enrichment (interaction score)
GGCUAGAACUAGUGGAUCCCCCGGCGCCCGGCGGCUCGAGCCCGGGUAAGUGUUAAUAGUCUGCAUGCCGCCGGGCGCCAUGCCUGCAGGUCGACUCUAGAAAACAUG,binding signal,[2],2.44 log2 enrichment (interaction score)
GGCUAGAACUAGUGGAUCCCCCGGCGCCCGGCGGCUCGAGCCCGGGUAAGUGUAAUUAGUCUGCAUGCCGCCGGGCGCCAUGCCUGCAGGUCGACUCUAGAAAACAUG,binding signal,[10],1.27 log2 enrichment (interaction score)
